# Assay results taken from PubChem BioAssay AID651706 (NMMLSC, 2012).
# In all, about 2,300 compounds went through this assay and about 55 (2%) were called active.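 Rule for the calls: active = share of green or green-and-red cells above 9 and 9% in run 1 or 4 and 3% in run 2; inactive = the rest, inconclusive results apart.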 A selection follows.
# Test: inducers of myeloid progenitor differentiation, confirmation, cell-based, GFP/Mac1 flow cytometry, cherry pick 01 (AID 651706);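 for differentiation response: plate controls were double positive share in DMSO wells for no effect and share in positive control wells for full effect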;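 for double positive cells: share of live cells carrying both lysozyme GFP and MAC1 staining after four days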
# Settings: ER-HoxA9 myeloid progenitors, stronger effect = higher value; differentiation response: GFP/Mac1 double-positive flow; double positive cells: measured here: percent double positive cells
SMILES,differentiation response,double positive cells [%]
CC1=C(C(N)=O)C(c2ccc3c(c2)OCO3)n2nc(-c3cccc(C)c3)nc2N1 (stereo not drawn),4.8% (inactive),5.05
CC(=O)Nc1ccc(S(=O)(=O)Nc2ccc(N3CCOCC3)c(F)c2)cc1,1.45% (inactive),1
Cc1cc(C)c(S(=O)(=O)NCC2CCC(C(=O)NCc3ccc4c(c3)OCO4)CC2)c(C)c1 (stereo not drawn),3.7% (inactive),1.35
CC(C)CNC(=O)COC(=O)/C=C/c1ccccc1[N+](=O)[O-],1.45% (inactive),1.2
COc1ccc(S(=O)(=O)N2CCC(C(=O)N3CCc4ccccc4C3)CC2)cc1OC,1% (inactive),1
COc1cccc(NC(=O)[C@H](Cc2c[nH]c3ccccc23)NC(=O)[C@@H]2Cc3ccccc3CN2)c1,5% (active),4.8
COc1ccc2nc(N3CCN(C(=O)c4ccc([N+](=O)[O-])o4)CC3)sc2c1,3.05% (inactive),0
CSc1nnc(-c2ccncc2)n1CCCN1CCCC1=O,1.75% (inactive),1.15
Cn1c2ccccc2c2cc(/C=C(\NC(=O)c3ccccc3)C(=O)NCC(=O)O)ccc21,3.05% (inactive),2.15
CC(CNc1ccc([N+](=O)[O-])cc1)NC(=O)c1ccccc1Br (stereo not drawn),1.65% (inactive),1
Cc1ccc(Nc2cc(C)nc3c(C)ccc([N+](=O)[O-])c23)cc1,11.4% (inactive),0.55
CCCCSc1nc2c(c(=O)n1CC)SC(C)C2 (stereo not drawn),1.7% (inactive),0.9
CCN(CC)C(=O)CSC(Nc1cccc(F)c1)=C(C#N)C#N,13.7% (inactive),0.9
Cc1ccc2nc(-c3ccccn3)cc(C(=O)Nc3ccc4c(c3)OCO4)c2c1,1.4% (inactive),0.8
C=CCNc1nnc(SCC(=O)N2CCCCC2)c2ccccc12,2.2% (inactive),1.55
O=C(CCCN1C(=O)CCC1=O)Nc1ccc(Cl)c(C(F)(F)F)c1,1.55% (inactive),1.1
Cc1nn(-c2cc(Cl)ccc2N)c(=O)c2ccccc12,1.3% (inactive),1
Cc1nn(-c2ncccn2)c2c1C(=O)CC(C)(C)C2Br (stereo not drawn),1% (inactive),0.85
CCC1CCCCN1CCCNC(=O)Cn1nc(-c2ccccc2)ccc1=O (stereo not drawn),3.1% (inactive),2.25
CCc1c(C)sc(NC(=O)c2cccs2)c1C(N)=O,7.25% (inactive),5.9
COc1cc(N=Cc2c(O)[nH]c3ccccc23)cc(OC)c1OC,0% (inactive),0
CCN(CC)CC(=O)c1c[nH]c2ccc(OC)cc12,1.4% (inactive),0.9
COc1ccc(-c2nnc(SCC(=O)c3cccs3)o2)c(OC)c1,4.75% (inactive),1.2
CC(C)(C)OC(=O)CNC(=O)c1[nH]cnc1C(=O)N[C@@H](Cc1ccccc1)C(=O)OCc1ccccc1,1.85% (inactive),1.95
